Test results from PubChem BioAssay (EPA / NIEHS).
Several values for one entry are separate records, joined by “and”; a condition that tells them apart may be missing. Identical values can stand only once. Some structures have more than one record in an assay (separate samples or runs), and their calls can disagree. Activity calls are given as the source filed them. How the source made its calls: active means hit-call score of the fitted dose curve at least 0.9, where 1 is the maximum; inactive means score below 0.9.

Legend:
Conditions in all cases: mRNA level, 48 h; actives raise or lower the signal
[1] = read-out: Pro-epidermal growth factor (Homo sapiens) (UniProt P01133); assay: LTEA_HepaRG_EGF: Life Technologies and Expression Analysis (LTEA) Assay for Epidermal growth factor (EGF) using HepaRG (AID 2283489)
Outline: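 qRT-PCR readout of EGF transcript after 48 h chemical exposure of HepaRG cells; eight concentrations from 100 uM down in half-log steps, duplicate wells, 0.5% DMSO vehicle. Bidirectional curve fitting against DMSO baseline.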

[2] = read-out: Early growth response protein 1 (EGR1) transcription factor, EGR1 (gene 1958); assay: LTEA_HepaRG_EGR1: Life Technologies and Expression Analysis (LTEA) Assay for Early growth response protein 1 (EGR1) transcription factor using HepaRG (AID 2283490)
Procedure: LTEA_HepaRG is a cell based, multiplexed-readout assay that uses HepaRG, a human liver cell line, with measurements taken at 48 hours after chemical dosing on a 96-well plate.LTEA_HepaRG_EGR1 is one of 102 assay component(s) measured in the LTEA HepaRG cell culture assay. It is a marker of Cell proliferation, survival, death.Data from the assay component LTEA_HepaRG_EGR1 was analyzed into 1 endpoint. This assay endpoint, LTEA_HepaRG_EGR1, was analyzed with bidirectional fitting relative to DMSO as the negative control and baseline of activity. Using a type of inducible reporter, measures of mRNA induction for gain or loss-of-signal activity can be used to understand regulation of transcription factor activity. To generalize the intended target to other relatable targets, this assay endpoint is annotated to the dna binding intended target family, where the subfamily is zinc finger.
A total of 1060 chemcials from the ToxCast library were tested in eight-point concentration-response experiments. Cell culture and cytotoxicity assays were conducted at Thermo Fisher Scientific's Custom Services facility (Madison, WI). A single lot of human HepaRG cells (Thermo Fisher Scientific, Frederick, MD) was used for the cell culture experiments. 96-well format collagen type I coated plates of human HepaRG cells were prepared using established methods. Briefly, cryopreserved HepaRG cells were thawed, plated at a density of approximately 100,000 cells/well in HepaRG Thaw, Plate, and General Purpose media (HPRG770, Thermo Fisher Scientific), and incubated for 48 hours. 0.5% DMSO was selected as vehicle control to balance the requisite need of DMSO in HepaRG cultures to maintain differentiation (for example, baseline metabolism, proportions of hepatocytes vs. cholangiocytes), while enabling further hepatic receptor pathway activation (for example, PXR and CAR) in response to chemical exposure. 48 hours after plating, the culture medium was replaced with HepaRG Serum-Free Incudtion Media. Cells were exposed to each test chemical in duplicate and maintained in CO2 incubators for another 48 hours. Chemical plates were thawed to room temperature and 200x concentrations of treatment groups were prepared. 8-point conentration-reponse curves were made with the highest exposure at 100 uM, followed by half-log dilutions, all in 0.5% DMSO. Each test plate contained variouse controls, induction positive controls (1mM phenobarbital), cytotoxicity positive controls ([…] aflatoxin B1), vehicle controls (0.5% DMSO), and total lysis controls (0.5% DMSO). Cell morphology images were taken using an Essen IncuCyte FLR automated microscope, with six 96-well plates imaged in about 24 minutes. Images were captured and exported and JPEG files. Spent culture media was transfered to black-well plates for the LDH assay, and remaining media was sorted at -80 C for later use. Cells were treated with RLT buffer and frozen until shipped for gene expression analysis. Total RNA was isolated from the cell suspension in 75 uL of Buffer RLT (Qiagen, Germantown, MD 20874) by Quintiles/Expression Analysis (Durham, NC) using a custom isolation procedure. Total RNA from each plate well was transferred to a preamplification plate. Fluidigm's 96.96 Dynamic ArrayTM (Fluidigm, Amsterdam, the Netherlands) technology was used for gene expression analyses by quantitative reverse transcription polymerase chain reaction (qRT-PCR, performed by Quintiles/Expression Analysis, Durham, NC)89. Standard TaqManTM Assays (Applied Biosystems/ThermoFisher Scientific, Foster City, CA) were used to assess the expression of 93 genes selected based on their selectivity and sensitivity to important hepatic receptors known to be modulated by environmental chemicals; importance in human hepatocyte functionality; and hepatotoxicity. […]

[3] = read-out: Ezrin (EZR), EZR (gene 7430); assay: LTEA_HepaRG_EZR: Life Technologies and Expression Analysis (LTEA) Assay for Ezrin (EZR) using HepaRG (AID 2283491)
Outline: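 HepaRG, 48 h chemical exposure, 8-pt half-log series from 100 uM, 0.5% DMSO vehicle, duplicates. Read-out: EZR mRNA by TaqMan qRT-PCR (Fluidigm array), housekeeping-normalized; bidirectional curve fit vs DMSO baseline.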

[4] = read-out: Cytochrome P450 3A7 (Homo sapiens) (UniProt P24462); assay: LTEA_HepaRG_CYP3A7: Life Technologies and Expression Analysis (LTEA) Assay for CYP3A7 using HepaRG (AID 2283492)
Outline: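 CYP3A7 transcript levels were read by TaqMan qRT-PCR on Fluidigm arrays after 48 h chemical exposure of human HepaRG cells, with housekeeping-gene normalisation. Eight half-log concentrations up to 100 uM in 0.5% DMSO were tested in duplicate.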

CYP3A5 (gene 1577) = assay: LTEA_HepaRG_CYP3A5: Life Technologies and Expression Analysis (LTEA) Assay for CYP3A5 using HepaRG (AID 2283493)
Outline: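 Differentiated HepaRG cells in serum-free induction medium were dosed 48 h with test chemicals (8-point half-log series, top 100 uM, 0.5% DMSO, duplicate). CYP3A5 mRNA measured by qRT-PCR, normalized to ACTB, GAPDH, POLR2A; bidirectional fit versus DMSO.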

[5] = read-out: Fatty Acid-Binding Protein 1 (FABP1), FABP1 (gene 2168); assay: LTEA_HepaRG_FABP1: Life Technologies and Expression Analysis (LTEA) Assay for Fatty Acid-Binding Protein 1 (FABP1) using HepaRG (AID 2283494)
Outline: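 HepaRG, 48 h post-plating switched to serum-free induction medium, then dosed 48 h (duplicate, 8 pts, ≤100 uM, 0.5% DMSO). RNA → Fluidigm TaqMan qRT-PCR, FABP1 normed to ACTB/GAPDH/POLR2A. Bidirectional curve fit vs DMSO.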

[6] = read-out: Cytochrome P450 4A22 (Homo sapiens) (UniProt Q5TCH4); assay: LTEA_HepaRG_CYP4A22: Life Technologies and Expression Analysis (LTEA) Assay for Cytochrome P450 4A22 (CYP4A22) using HepaRG (AID 2283495)
Outline: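 HepaRG, 48 h post-plating -> serum-free induction medium; dosed 48 h, duplicate, 8 conc. (100 uM top, half-log), 0.5% DMSO. Readout: CYP4A22 mRNA by qRT-PCR, ACTB/GAPDH/POLR2A normalization; gain/loss fit relative to DMSO.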

[7] = read-out: Cytochrome P450 7A1 (Homo sapiens) (UniProt P22680); assay: LTEA_HepaRG_CYP7A1: Life Technologies and Expression Analysis (LTEA) Assay for Cytochrome P450 7A1 (CYP7A1) using HepaRG (AID 2283496)
Outline: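 Gene expression endpoint in human HepaRG liver cells treated for 48 h with test chemicals (up to 100 uM, 0.5% DMSO). Values come from bidirectional concentration-response fitting versus DMSO.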

[8] = read-out: Glutathione S-Transferase (GSTA2), GSTA2 (gene 2939); assay: LTEA_HepaRG_GSTA2: Life Technologies and Expression Analysis (LTEA) Assay for Glutathione S-Transferase (GSTA2) using HepaRG (AID 2283497)
Outline: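 HepaRG, 48 h dosing, 8-pt half-log CRC from 100 uM, 0.5% DMSO vehicle, n=2; RNA → Fluidigm TaqMan qRT-PCR; GSTA2 vs ACTB/GAPDH/POLR2A; gain/loss fit vs DMSO.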

[9] = read-out: Glutamate-cysteine ligase catalytic (GCLC), GCLC (gene 2729); assay: LTEA_HepaRG_GCLC: Life Technologies and Expression Analysis (LTEA) Assay for Glutamate-cysteine ligase catalytic (GCLC) using HepaRG (AID 2283498)
Outline: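 Read-out is GCLC transcript level by Fluidigm-based TaqMan qRT-PCR, normalized to three housekeeping genes and fitted in both directions relative to 0.5% DMSO. Human HepaRG cells received chemicals for 48 h, up to 100 uM.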

Cytochrome P450 3A7 (Homo sapiens), sequence (P24462 whole entry, looked up): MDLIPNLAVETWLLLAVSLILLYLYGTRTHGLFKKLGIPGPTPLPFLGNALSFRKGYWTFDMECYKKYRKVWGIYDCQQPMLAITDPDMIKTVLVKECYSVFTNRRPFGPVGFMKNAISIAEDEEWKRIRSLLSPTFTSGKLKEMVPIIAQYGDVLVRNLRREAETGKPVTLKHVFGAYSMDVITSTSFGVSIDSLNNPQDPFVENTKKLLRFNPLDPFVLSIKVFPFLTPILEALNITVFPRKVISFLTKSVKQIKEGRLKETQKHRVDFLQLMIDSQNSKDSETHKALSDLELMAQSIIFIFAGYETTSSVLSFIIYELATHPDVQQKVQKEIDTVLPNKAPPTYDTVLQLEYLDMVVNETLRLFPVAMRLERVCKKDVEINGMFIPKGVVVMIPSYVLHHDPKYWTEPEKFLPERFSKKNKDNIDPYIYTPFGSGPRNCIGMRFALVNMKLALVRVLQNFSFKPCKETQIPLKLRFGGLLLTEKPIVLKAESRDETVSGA

Compound | outcome [1] | AC50 [2] | AC50 [3] | outcome [4] | AC50 (CYP3A5 (gene 1577)) | AC50 [5] | outcome [6] | outcome [7] | AC50 [8] | outcome [9] | outcome [2] | outcome [3] | outcome (CYP3A5 (gene 1577)) | outcome [5] | outcome [8] | AC50 [6]
O=C(c1ccc(OCCN2CCCCC2)cc1)c1c(-c2ccc(O)cc2)sc2cc(O)ccc12 | inactive | 90.9 µM (active) | 50 µM (active) | inactive | 41.4 µM (active) | 50 µM (active) | inactive | inactive | 69.1 µM (active) | inactive |  |  |  |  |  | 
CCCCOCCOCCO | inactive |  |  | inactive |  |  | inactive | inactive |  | inactive | inactive | inactive | inactive | inactive | inactive | 
COC(=O)c1ccc(C(=O)OC)cc1 | inactive |  |  | inactive |  |  | inactive | inactive |  | inactive | inactive | inactive | inactive | inactive | inactive | 
CC/C(=C(\c1ccccc1)c1ccc(OCCN(C)C)cc1)c1ccccc1 | inactive | 73.6 µM (active) | 81.4 µM (active) and 50 µM (active) | inactive | 86.7 µM (active) | 60 µM (active) and 70.9 µM (active) |  | inactive | 70.2 µM (active) | inactive | inactive |  | inactive |  | inactive | 14.5 µM (active) and 20.7 µM (active)
C=C(C)C(N)=O | inactive |  |  | inactive |  |  | inactive | inactive |  | inactive | inactive | inactive | inactive | inactive | inactive | 
C[C@]12CC[C@@H]3c4ccc(O)cc4CC[C@H]3[C@@H]1CC[C@@H]2O | inactive |  |  |  | 50 µM (active) | 29 µM (active) |  | inactive |  | inactive | inactive | inactive |  |  | inactive | 50 µM (active)
C#C[C@]1(O)CC[C@H]2[C@@H]3CCc4cc(O)ccc4[C@H]3CC[C@@]21C | inactive |  |  | inactive |  |  | inactive | inactive |  | inactive | inactive | inactive | inactive | inactive | inactive | 
